# Data from PubChem BioAssay AID588855 (National Center for Advancing Translational Sciences (NCATS), 2011).
# Screen size: about 410,000 compounds; about 5,000 (1.2%) were called active. Inconclusive results (about 13%) are left out. Calls follow the shape of the dose curve; as a rule, active = well fitted inhibition curve with a large enough effect; inconclusive = small, poorly fitted or top-dose-only effect; inactive = no such curve, though single readings can be large or run the other way. What follows is part of a selection rich in actives, with near analogues and random picks from the rest.
# Experiment: qHTS for Inhibitors of TGF-b; also: nearly all actives have a fitted effect of over 65% in size
# Details: HepG2 CAGA-GFP TGF-b/SMAD3 reporter, GFP fluorescence, 18 h, TGF-beta stimulated, 500 pg/mL final; series mostly up to 46.1 µM; activity, negative = inhibition: at the top concentration
# In short: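 HEPG2 CAGA-GFP cells (1000/well, DMEM with 1% FBS) were pre-incubated 2 h at 37 degrees C, given compound by pin tool, then stimulated with TGF-beta at 500 pg/mL final for 18 h before per-cell GFP fluorescence imaging.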
# % is scaled to controls: 0 for no effect and ±100 for the full control effect; potency is read from the fitted curve at half-maximal effect.
Structure (SMILES),"activity, negative = inhibition",Potency
Cc1ccccc1CNC(=O)C(=O)NCC(c1cccs1)S(=O)(=O)c1cccs1 (centres undefined),4.69% (inactive),–
COc1ccc(C(=O)Nc2ccc(-n3nncc3-c3ccccc3)cc2)cc1OC,13.3% (inactive),–
CCNC(=S)N1CCN(c2ncccn2)CC1,4.06% (inactive),–
Cc1cccc(N2CCN(C(=O)c3cnc(N4CCCC4)nc3C)CC2)c1C,-29.2% (inactive),–
CN(NS(=O)(=O)c1cccs1)c1ncc(C(F)(F)F)cc1Cl,-13% (inactive),–
O=C(CSc1nc2c(c(=O)[nH]1)CN(Cc1ccc3c(c1)OCO3)CC2)Nc1cc(F)ccc1F,-4.36% (inactive),–
CCOc1ccc(N(Cc2ccccc2)C(=O)c2nc(S(C)(=O)=O)ncc2Cl)cc1,–,3.98 µM (active)
CN(C)C(=O)c1cccc(-c2cnc3sc(NCc4ccc5c(c4)OCO5)nn23)c1,–,10 µM (active)
Cc1cccc(Cn2c(CN3CCC(C(=O)NCc4ccccc4Cl)CC3)cc3ccccc32)c1,-8.43% (inactive),–
Cc1ccc2nc(-c3ccc(O)cc3)c(Nc3ccc4c(c3)OCO4)n2c1,-25.9% (inactive),–
Cc1cn(C)c(CC(=O)NCc2ccc(Cl)cc2)c1C(=O)O,10.5% (inactive),–
O=C(NCc1cccs1)c1cc(-c2ccccn2)nc2ccc(Br)cc12,5.1% (inactive),–
O=C(CCl)N(Cc1cccc([N+](=O)[O-])c1)c1cccc(Cl)c1,–,11.2 µM (active)
Cc1cccc(OCCSc2nc3ccccc3n2CC(=O)N2CCCCC2)c1C,–,12.6 µM (active)
CCCC(=O)Nc1ccc2oc(-c3ccc(O)c(Br)c3)nc2c1,0.0308% (inactive),–
CCOC(=O)c1c(S(=O)(=O)N2CCCC(C(=O)NCc3cccc(C)c3)C2)c(C)n(C)c1C (centres undefined),-37.3% (inactive),–
N#C/C=C/N1CCN(Cc2ccc3c(c2)OCO3)CC1,1.39% (inactive),–
CC(C)=CC(=O)Nc1nnc(-c2ccc(F)cc2)s1,-2.71% (inactive),–
CCN(CC)S(=O)(=O)c1cc(C(=O)Nc2cc(S(=O)(=O)N3CCOCC3)ccc2N2CCCC2)ccc1F,-17.7% (inactive),–
CN(C)c1ccc(/C=c2\[nH]c(=O)/c(=C/c3ccc(N(C)C)cc3)[nH]c2=O)cc1,9.71% (inactive),–
COc1ccc(NC(=O)CN2C(=O)NC(C)(c3ccccc3)C2=O)cn1 (centres undefined),4.02% (inactive),–
O=c1cc(CN2CCCCCCC2)c2c(ccc3ccccc32)o1,0.276% (inactive),–
COc1ccc(-c2c(-c3ccc(OC)cc3O)nc(C)nc2C(F)(F)F)cc1,-4.38% (inactive),–
O=C(Nc1ncccc1O)c1ccc(C(=O)c2ccccc2)cc1,-26.3% (inactive),–
CCOC(=O)c1cnc2c(C)cc(C)cc2c1Nc1ccc(N2CCOCC2)cc1,-6.96% (inactive),–

Structure (SMILES),"activity, negative = inhibition",Potency
COc1ccccc1CC1(C)C(=O)Nc2ccc(OC(F)(F)F)cc21 (centres undefined),–,20 µM (active)
Cc1oc2c(c1C(=O)N1CCOCC1)C(=O)c1ccccc1C2=O,–,4.47 µM (active)
CCOC(=O)Cn1c(=O)n(C2CCCCC2)c2nc(-c3cccc(OC)c3)nc(C(N)=O)c21,1.49% (inactive),–
Cc1ccc(CNC(=O)CSc2c3c(nc4cc(Cl)ccc24)CCCC3)cc1,6.3% (inactive),–
COc1ccc(NC(=O)CCNS(=O)(=O)c2ccc3c(c2)CCCC(=O)N3)cc1Cl,2.37% (inactive),–
Cc1oc(C)c2c(=O)cc(-c3ccc4c(c3)OCO4)cc(OC(=O)c3ccc(Cl)cc3)c12,59.8% (inactive),–
COc1ccc(Nc2ncc(C(=O)Nc3cc(C)ccc3OC)c3ccccc23)cc1,-2.57% (inactive),–
COc1cccc(CNc2nccn(-c3ccc(OC)c(OC)c3)c2=O)c1,1.79% (inactive),–
C/C(=N\NC(=O)Cc1ccc(Cl)cc1)c1ccccn1,–,3.98 µM (active)
Cc1ccc(NC(=O)c2cccnc2C(=O)Nc2ccc(C)cc2)cc1,-10.9% (inactive),–
OC(CBr)CN1CCCCC1 (centres undefined),0.422% (inactive),–
CN(Cc1ccccc1)C(=O)CSc1nc2ccccc2[nH]1,-5.19% (inactive),–
COc1ccccc1CNC(=O)c1ccccc1NC(=O)c1nsc2ccccc12,-0.608% (inactive),–
COc1cc(OC)c(NC(=O)c2c3c(nn2C)-c2ccccc2SC3)cc1Cl,-32.2% (inactive),–
COc1cccc(CN2CCc3nc(SCC(=O)Nc4ccccc4)[nH]c(=O)c3C2)c1,0.442% (inactive),–
O=C(c1ccc2c(c1)N(Cc1ccccc1F)C(=O)c1ccccc1S2(=O)=O)N1CCOCC1,1.56% (inactive),–
COc1ccc(-c2nnc(SCC(=O)Nc3ccc(C(C)C)cc3)nc2-c2ccc(OC)c(OC)c2)cc1OC,0.381% (inactive),–
CC1=Nc2cc(C(=O)NCc3ccc(C)cc3)ccc2Sc2ccc(Cl)cc21,-12.7% (inactive),–
CCc1ccc(-n2nc(C)c3c(C)cc(=O)n(CC(=O)Nc4ccc(F)cc4C)c32)cc1,-2.8% (inactive),–
CC(Nc1nc(C(F)(F)F)nc2ccccc12)c1cccs1 (centres undefined),–,17.8 µM (active)
COc1ccc2c(c1)Cc1sc(NC(=O)c3ccccc3Br)nc1-2,–,7.08 µM (active)
CCN(C(=O)COc1ccc(C(=O)c2ccccc2)cc1)c1ccccc1,-18% (inactive),–
Cc1ccc(S(=O)(=O)N2CCN(c3nc(-n4cnc5ccccc54)nc4ccccc34)CC2)cc1,20.7% (inactive),–
CC(C)c1cc(C(=O)NC2CCCCCC2)c2ccccc2n1,-0.515% (inactive),–
